For one molecule, residual activity results are on record in ChEMBL document CHEMBL2218924, “A broad activity screen in support of a chemogenomic map for kinase signalling research and drug discovery” (Biochem J, 2013).

Test [1] deals with T1, Ephrin type-A receptor 3 (Homo sapiens) (UniProt P29320).
T1 sequence (whole entry): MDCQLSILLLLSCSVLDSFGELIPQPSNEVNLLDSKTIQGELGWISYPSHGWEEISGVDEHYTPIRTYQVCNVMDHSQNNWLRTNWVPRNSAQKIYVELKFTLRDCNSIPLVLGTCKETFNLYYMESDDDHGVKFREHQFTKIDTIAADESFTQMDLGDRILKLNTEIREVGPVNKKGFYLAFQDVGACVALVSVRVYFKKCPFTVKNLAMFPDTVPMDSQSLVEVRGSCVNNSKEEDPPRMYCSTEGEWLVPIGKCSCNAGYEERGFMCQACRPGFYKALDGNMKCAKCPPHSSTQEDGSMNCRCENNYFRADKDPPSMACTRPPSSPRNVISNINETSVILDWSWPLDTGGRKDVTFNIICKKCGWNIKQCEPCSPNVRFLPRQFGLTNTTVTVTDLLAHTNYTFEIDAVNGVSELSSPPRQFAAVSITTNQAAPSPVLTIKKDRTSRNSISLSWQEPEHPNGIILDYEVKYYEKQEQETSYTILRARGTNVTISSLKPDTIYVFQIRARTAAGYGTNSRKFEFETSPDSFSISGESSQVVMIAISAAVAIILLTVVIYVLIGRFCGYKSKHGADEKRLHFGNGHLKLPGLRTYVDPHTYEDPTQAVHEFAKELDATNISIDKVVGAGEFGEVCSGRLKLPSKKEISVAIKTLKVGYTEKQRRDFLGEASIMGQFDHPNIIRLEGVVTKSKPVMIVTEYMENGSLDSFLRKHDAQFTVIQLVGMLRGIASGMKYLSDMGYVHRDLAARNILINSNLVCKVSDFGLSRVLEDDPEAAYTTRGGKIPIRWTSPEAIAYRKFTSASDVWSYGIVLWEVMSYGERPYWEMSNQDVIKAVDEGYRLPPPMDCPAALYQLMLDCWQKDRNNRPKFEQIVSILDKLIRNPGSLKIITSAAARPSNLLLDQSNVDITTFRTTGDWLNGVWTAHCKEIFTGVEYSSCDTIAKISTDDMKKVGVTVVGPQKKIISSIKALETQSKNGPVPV
As to conditions: at 10 µM.

The target in test [2] is Ephrin type-A receptor 4 (Homo sapiens) (UniProt P54764). As to conditions: at 1 µM.
Test [3] shares this target. The following applies: at 10 µM.
Test [4] concerns the target Ephrin type-A receptor 5 (Homo sapiens) (UniProt P54756). As to conditions: at 1 µM.
Test [5] shares this target. As to conditions: at 10 µM.
The target in test [6] is Ephrin type-A receptor 7 (Homo sapiens) (UniProt Q15375). The following applies: at 1 µM.
For test [7] the target is unchanged. As to conditions: at 10 µM.
Test [8] deals with T2, Ephrin type-A receptor 8 (Homo sapiens) (UniProt P29322).
T2 sequence (whole entry): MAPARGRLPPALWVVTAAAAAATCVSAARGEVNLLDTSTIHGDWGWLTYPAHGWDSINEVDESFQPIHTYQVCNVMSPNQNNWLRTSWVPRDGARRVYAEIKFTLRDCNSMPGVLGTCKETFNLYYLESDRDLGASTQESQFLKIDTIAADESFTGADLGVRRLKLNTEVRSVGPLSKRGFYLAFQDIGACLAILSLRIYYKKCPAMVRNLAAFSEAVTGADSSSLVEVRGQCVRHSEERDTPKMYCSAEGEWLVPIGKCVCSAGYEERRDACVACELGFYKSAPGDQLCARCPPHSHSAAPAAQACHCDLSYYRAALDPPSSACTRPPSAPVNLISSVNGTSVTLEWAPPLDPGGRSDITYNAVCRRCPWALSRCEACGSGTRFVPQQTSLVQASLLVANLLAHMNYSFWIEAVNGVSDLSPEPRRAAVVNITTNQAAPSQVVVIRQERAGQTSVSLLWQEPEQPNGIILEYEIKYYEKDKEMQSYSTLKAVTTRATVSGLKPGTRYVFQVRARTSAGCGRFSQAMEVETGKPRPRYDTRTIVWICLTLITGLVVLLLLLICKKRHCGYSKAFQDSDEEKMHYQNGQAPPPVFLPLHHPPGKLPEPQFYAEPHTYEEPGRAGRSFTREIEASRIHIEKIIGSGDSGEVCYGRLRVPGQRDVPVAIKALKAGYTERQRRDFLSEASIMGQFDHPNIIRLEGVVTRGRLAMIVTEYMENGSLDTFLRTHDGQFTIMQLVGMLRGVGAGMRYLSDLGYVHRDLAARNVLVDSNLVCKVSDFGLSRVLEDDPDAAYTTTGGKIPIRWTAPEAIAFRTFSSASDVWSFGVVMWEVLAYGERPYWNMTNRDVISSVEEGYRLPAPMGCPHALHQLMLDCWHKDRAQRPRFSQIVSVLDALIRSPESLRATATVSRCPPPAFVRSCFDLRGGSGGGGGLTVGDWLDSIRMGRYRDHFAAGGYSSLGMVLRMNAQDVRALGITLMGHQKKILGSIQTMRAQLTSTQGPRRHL
The following applies: at 1 µM.

In test [9] the target is T2, Ephrin type-A receptor 8 (Homo sapiens). The following applies: at 10 µM.
Test [10] deals with T3, Ephrin type-B receptor 1 (Homo sapiens) (UniProt P54762).
T3 sequence (whole entry): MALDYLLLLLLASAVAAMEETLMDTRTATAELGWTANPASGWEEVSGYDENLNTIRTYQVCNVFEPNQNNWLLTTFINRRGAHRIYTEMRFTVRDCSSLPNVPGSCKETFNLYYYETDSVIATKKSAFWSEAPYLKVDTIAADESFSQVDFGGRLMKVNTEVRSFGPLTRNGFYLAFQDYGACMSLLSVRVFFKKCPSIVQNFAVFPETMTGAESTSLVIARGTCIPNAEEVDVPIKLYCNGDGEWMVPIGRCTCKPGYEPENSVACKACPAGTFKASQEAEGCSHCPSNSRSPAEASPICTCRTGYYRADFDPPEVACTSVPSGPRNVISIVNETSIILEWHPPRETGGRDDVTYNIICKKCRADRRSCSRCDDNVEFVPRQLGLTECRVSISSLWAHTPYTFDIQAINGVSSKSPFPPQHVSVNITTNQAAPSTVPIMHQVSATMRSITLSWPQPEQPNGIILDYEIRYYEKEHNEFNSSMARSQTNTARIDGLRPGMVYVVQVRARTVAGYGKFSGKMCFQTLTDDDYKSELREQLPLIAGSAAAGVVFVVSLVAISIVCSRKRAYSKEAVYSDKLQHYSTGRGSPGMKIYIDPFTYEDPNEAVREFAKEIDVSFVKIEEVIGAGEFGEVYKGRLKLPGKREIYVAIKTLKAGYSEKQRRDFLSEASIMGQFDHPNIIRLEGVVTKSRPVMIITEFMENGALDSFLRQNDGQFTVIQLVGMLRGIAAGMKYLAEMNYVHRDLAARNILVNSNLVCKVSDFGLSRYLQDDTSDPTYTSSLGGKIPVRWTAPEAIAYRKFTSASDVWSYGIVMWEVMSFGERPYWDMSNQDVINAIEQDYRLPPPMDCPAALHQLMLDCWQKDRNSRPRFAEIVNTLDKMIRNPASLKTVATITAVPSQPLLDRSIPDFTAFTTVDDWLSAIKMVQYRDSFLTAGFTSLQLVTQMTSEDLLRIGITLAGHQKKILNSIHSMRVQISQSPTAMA
The following applies: at 1 µM.

The residual activity is the signal under treatment as a percentage of the control signal. Low values mean little activity left, high ones much activity left.

Ephrin type-A receptor 4 (Homo sapiens), sequence (P54764 whole entry): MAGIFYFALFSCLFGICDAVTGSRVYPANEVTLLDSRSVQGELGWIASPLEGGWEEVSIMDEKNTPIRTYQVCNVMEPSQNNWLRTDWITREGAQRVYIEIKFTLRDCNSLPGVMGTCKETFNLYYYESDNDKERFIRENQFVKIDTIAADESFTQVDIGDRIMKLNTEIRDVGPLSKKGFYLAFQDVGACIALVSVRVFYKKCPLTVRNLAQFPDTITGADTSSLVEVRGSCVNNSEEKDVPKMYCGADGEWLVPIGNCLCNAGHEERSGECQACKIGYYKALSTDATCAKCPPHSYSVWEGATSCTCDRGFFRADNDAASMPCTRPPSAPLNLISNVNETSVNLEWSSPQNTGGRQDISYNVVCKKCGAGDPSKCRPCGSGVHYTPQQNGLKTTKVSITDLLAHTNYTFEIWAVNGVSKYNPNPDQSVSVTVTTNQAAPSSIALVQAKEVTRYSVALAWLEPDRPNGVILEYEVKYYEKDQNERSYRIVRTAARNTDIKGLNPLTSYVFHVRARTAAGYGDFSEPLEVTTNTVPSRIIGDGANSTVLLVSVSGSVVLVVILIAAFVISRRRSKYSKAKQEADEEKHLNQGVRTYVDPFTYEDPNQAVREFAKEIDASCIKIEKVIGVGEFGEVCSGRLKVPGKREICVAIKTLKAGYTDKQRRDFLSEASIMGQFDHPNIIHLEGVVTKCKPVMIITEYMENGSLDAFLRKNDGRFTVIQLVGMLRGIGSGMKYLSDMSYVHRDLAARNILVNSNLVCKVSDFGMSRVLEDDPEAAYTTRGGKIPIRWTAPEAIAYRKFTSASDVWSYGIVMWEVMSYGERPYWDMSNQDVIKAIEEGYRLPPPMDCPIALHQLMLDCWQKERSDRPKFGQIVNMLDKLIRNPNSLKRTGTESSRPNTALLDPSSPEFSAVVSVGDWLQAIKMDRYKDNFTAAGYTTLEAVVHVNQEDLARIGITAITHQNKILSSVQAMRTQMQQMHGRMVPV
Ephrin type-A receptor 7 (Homo sapiens), sequence (Q15375 28-998 limits assumed): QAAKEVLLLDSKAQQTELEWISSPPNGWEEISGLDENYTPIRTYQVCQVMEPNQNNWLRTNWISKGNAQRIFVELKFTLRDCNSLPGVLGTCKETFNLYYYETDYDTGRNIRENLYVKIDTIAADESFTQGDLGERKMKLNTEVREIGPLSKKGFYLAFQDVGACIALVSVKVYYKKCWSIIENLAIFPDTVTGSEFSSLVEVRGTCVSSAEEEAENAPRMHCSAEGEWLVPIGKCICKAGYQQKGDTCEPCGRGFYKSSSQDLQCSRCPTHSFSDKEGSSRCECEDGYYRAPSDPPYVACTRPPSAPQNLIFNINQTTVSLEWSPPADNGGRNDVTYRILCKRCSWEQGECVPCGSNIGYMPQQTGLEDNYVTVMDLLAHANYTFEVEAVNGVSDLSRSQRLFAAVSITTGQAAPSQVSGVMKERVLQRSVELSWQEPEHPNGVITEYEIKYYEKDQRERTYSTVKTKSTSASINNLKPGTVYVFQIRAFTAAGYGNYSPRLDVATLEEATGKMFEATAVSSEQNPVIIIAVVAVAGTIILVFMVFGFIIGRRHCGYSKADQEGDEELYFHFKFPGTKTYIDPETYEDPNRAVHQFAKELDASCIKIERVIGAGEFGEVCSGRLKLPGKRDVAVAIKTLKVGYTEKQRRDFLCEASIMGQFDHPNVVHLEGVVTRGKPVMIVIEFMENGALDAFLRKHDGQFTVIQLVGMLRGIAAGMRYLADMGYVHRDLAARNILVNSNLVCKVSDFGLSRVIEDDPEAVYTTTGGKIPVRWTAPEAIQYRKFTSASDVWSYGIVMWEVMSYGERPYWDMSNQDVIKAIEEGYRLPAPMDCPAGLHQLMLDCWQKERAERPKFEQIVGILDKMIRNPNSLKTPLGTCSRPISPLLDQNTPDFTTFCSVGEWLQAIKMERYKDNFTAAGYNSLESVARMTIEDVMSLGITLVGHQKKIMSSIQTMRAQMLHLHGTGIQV
Ephrin type-A receptor 5 (Homo sapiens), sequence (P54756 whole entry): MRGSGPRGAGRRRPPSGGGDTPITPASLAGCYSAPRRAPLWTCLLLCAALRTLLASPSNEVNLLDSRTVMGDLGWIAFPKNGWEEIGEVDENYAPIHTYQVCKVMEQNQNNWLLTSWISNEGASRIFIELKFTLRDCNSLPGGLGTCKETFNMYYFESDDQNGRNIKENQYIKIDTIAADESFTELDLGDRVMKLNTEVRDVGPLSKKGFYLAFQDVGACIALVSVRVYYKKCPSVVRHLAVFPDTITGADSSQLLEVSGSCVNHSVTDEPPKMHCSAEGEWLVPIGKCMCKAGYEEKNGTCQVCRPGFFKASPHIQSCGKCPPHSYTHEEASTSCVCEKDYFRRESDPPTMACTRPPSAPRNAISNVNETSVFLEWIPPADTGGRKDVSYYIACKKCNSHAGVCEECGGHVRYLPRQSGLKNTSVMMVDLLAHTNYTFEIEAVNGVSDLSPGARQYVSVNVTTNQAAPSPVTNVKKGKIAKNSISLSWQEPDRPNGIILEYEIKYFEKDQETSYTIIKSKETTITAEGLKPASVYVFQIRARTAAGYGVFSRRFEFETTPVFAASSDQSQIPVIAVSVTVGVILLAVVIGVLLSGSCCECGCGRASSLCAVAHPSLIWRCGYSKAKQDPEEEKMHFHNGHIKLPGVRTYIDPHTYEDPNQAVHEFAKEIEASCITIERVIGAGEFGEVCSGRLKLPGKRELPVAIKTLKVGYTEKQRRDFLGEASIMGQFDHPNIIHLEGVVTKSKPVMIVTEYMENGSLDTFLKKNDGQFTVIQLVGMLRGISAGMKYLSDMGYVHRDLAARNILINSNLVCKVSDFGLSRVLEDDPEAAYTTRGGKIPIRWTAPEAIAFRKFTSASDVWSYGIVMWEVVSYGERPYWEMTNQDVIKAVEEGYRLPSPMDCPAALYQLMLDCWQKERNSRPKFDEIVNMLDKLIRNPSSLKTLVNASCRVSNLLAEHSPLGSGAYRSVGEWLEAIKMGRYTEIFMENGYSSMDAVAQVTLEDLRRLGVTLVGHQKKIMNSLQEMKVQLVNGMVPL

`Cn1cc(/C=C2\C(=O)Nc3ccc(S(N)(=O)=O)cc32)c2ccccc21`: the residual activity in [1] was determined as 13%; in [2], 96%; in test [3] it was 89%; in test [4], 54%; in [5] it was 53%; in [6], 32%. Moreover, the residual activity in test [7] came out at 9%; in [8], 88%; in test [9], 54%; in [10], 66%.
